Experimental data: PubChem BioAssay (NCI)
The panel holds about 79,000 compounds, 15% with a hit somewhere; the sample as a whole holds those more often. The source made the active and inactive calls. Rule as the data show it: active = growth inhibition above about 70%; inactive = the rest.

Assays:
[1] = NCI Yeast Anticancer Drug Screen. Data for the rad52 strain (AID 147);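 also: 0% = growth of vehicle-treated control cultures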; settings: S. cerevisiae rad52 mutant growth inhibition, hits give high values
Method in brief: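 The repair-mutant yeast strain was incubated with compounds, then growth was read and inhibition derived relative to vehicle.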

[2] = NCI Yeast Anticancer Drug Screen. Data for the wt1 strain (AID 149);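 also: 0% = growth of vehicle-treated wt1 cultures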; settings: S. cerevisiae wt1 strain (SPY 50644) growth inhibition, hits give high values
Method in brief: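 The wt1 strain was treated with compounds, and growth was compared with vehicle-treated cultures to give inhibition.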

[3] = NCI Yeast Anticancer Drug Screen. Data for the rad50EPP+ strain (AID 151);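 also: 0% = growth of vehicle-treated control cultures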; settings: S. cerevisiae rad50 mutant strain, hits give high values
Method in brief: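 Vehicle-normalised growth inhibition; rad50EPP+ yeast strain, altered in DNA damage repair, compound-treated.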

[4] = NCI Yeast Anticancer Drug Screen. Data for the mgt1 strain (AID 153); settings: S. cerevisiae mgt1 mutant growth inhibition, hits give high values
Method in brief: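 Vehicle-normalized growth inhibition is determined in mgt1 yeast, a strain selected for a defined alteration in DNA repair or cell cycle control.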

[5] = NCI Yeast Anticancer Drug Screen. Data for the rad50 strain (AID 155);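 also: 0% = growth of vehicle-only cultures of the same strain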; settings: S. cerevisiae rad50 strain growth inhibition, hits give high values
Method in brief: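 Cells are treated with compound, grown, and their growth is then scored against vehicle-only cultures of the same repair-deficient yeast strain.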

[6] = NCI Yeast Anticancer Drug Screen. Data for the mec2-1 strain (AID 157); settings: S. cerevisiae mec2-1 strain, hits give high values
Method in brief: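 Mutant yeast (mec2-1) grown with compound; growth inhibition relative to vehicle control reported.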

[7] = NCI Yeast Anticancer Drug Screen. Data for the sgs1 mgt1 strain (AID 161);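 also: 0% = growth of cultures given vehicle only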; settings: S. cerevisiae sgs1 mgt1 strain, hits give high values
Method in brief: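 This yeast growth screen uses a strain with defined DNA-repair lesions; compound-treated growth is compared with vehicle-treated growth.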

[8] = NCI Yeast Anticancer Drug Screen. Data for the CLN2oe strain (AID 163);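 also: 0% = growth of vehicle-only control cultures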; settings: S. cerevisiae CLN2oe strain, hits give high values
Method in brief: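 Compounds are applied to yeast harbouring a defined cell-cycle control change; reduced growth compared with vehicle-treated controls gives the value.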

[9] = NCI Yeast Anticancer Drug Screen. Data for the cln2 rad14 strain (AID 165);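 also: 0% = growth equal to vehicle treated cultures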; settings: S. cerevisiae cln2 rad14 strain, hits give high values
Method in brief: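 Readout is yeast growth inhibition versus vehicle-treated controls, using a strain with cln2 and rad14 alterations exposed to compound.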

[10] = NCI Yeast Anticancer Drug Screen. Data for the bub3 strain (AID 167); settings: S. cerevisiae bub3 mutant strain, hits give high values
Method in brief: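 Part of a panel of yeast mutants defective in DNA damage repair or cell cycle regulation. Each strain is grown with compound, and inhibition is calculated relative to solvent-treated cultures.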

[11] = NCI Yeast Anticancer Drug Screen. Data for the mlh1 strain (AID 171);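 also: 0% = growth of vehicle-treated control cultures of the same strain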; settings: S. cerevisiae mlh1 strain growth inhibition, hits give high values
Method in brief: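 Measured: yeast growth. Reference: vehicle-treated controls. Organism: strain with a defined alteration affecting DNA damage repair or cell cycle control, treated with compound.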

[12] = NCI Yeast Anticancer Drug Screen. Data for the sgs1 strain (AID 173);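 also: 0% = growth of vehicle-only control cultures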; settings: S. cerevisiae sgs1 mutant, hits give high values
Method in brief: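 Each compound was added to cultures of the altered yeast strain. Growth was recorded, and inhibition was derived by comparison with vehicle controls.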

[13] = NCI Yeast Anticancer Drug Screen. Data for the mlh1 rad18 strain (AID 175); settings: S. cerevisiae mlh1 rad18 strain growth inhibition, hits give high values
Method in brief: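 Genetically defined yeast (DNA repair-deficient) exposed to compounds; growth inhibition determined relative to vehicle.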

[14] = NCI Yeast Anticancer Drug Screen. Data for the rad18 strain (AID 177); settings: S. cerevisiae rad18 mutant growth inhibition, hits give high values
Method in brief: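 Vehicle-treated cultures served as the baseline for scoring compound-induced growth inhibition in DNA-repair-mutant yeast.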

[15] = NCI Yeast Anticancer Drug Screen. Data for the rad14 strain (AID 159);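 also: 0% = growth of vehicle-treated control cultures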; settings: S. cerevisiae rad14 strain growth inhibition, hits give high values
Method in brief: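 Readout: yeast growth inhibition, referenced to vehicle-only cultures. Strain bears a defined alteration in DNA damage repair.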

[16] = NCI Yeast Anticancer Drug Screen. Data for the wt2 strain (AID 169);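 also: 0% = growth of vehicle-treated yeast cultures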; settings: S. cerevisiae wt2 strain growth inhibition, hits give high values
Method in brief: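 Against vehicle-treated controls, the growth of yeast exposed to each compound was compared, and the inhibition was recorded.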

[17] = at 5.0 µM (retest, dose inferred, filed as 0.5)
[18] = at 50.0 µM (retest, dose inferred, filed as 5.0)

Measured: growth inhibition

O=C(Oc1ccc([N+](=O)[O-])cc1)c1ccc([N+](=O)[O-])cc1
inactive: [1]; at 1.2 µM 7% | [1]; at 3.7 µM 7% | [1]; at 11.0 µM 1% | [1]; at 33.0 µM 19% | [1]; at 100.0 µM 26% | [2]; at 1.2 µM 1% | [2]; at 3.7 µM 0% | [2]; at 11.0 µM 3% | [2]; at 33.0 µM -1% | [2]; at 100.0 µM 11% | [3]; at 1.2 µM 5% | [3]; at 3.7 µM 2% | [3]; at 11.0 µM -3% | [3]; at 33.0 µM 9% | [3]; at 100.0 µM 11% | [4]; at 1.2 µM 0% | [4]; at 3.7 µM 1% | [4]; at 11.0 µM 2% | [4]; at 33.0 µM 9% | [4]; at 100.0 µM 13% | [5]; at 1.2 µM 9% | [5]; at 3.7 µM 6% | [5]; [17] 45% | [5]; at 11.0 µM 5% | [5]; at 33.0 µM 40% | [5]; at 50.0 µM 50.8% | [5]; at 100.0 µM 62% | [6]; at 1.2 µM 1% | [6]; at 3.7 µM 2% | [6]; [17] 25% | [6]; at 11.0 µM 2% | [6]; at 33.0 µM 7% | [6]; [18] 33% | [6]; at 50.0 µM 53.7% | [6]; at 100.0 µM 10% | [7]; [17] 61% | [7]; at 50.0 µM 68.5% | [8]; at 1.2 µM 1% | [8]; at 3.7 µM 2% | [8]; at 11.0 µM 2% | [8]; at 33.0 µM 10% | [8]; at 100.0 µM 10% | [9]; [17] 18% | [9]; [18] 28% | [9]; at 50.0 µM 31.1% | [10]; at 1.2 µM 3% | [10]; at 3.7 µM 4% | [10]; at 11.0 µM 4% | [10]; at 33.0 µM 12% | [10]; at 100.0 µM 15% | [11]; at 1.2 µM 3% | [11]; at 3.7 µM 2% | [11]; at 11.0 µM 2% | [11]; at 33.0 µM 17% | [11]; at 100.0 µM 35% | [12]; at 1.2 µM -4% | [12]; at 3.7 µM -18% | [12]; at 11.0 µM -22% | [12]; at 33.0 µM 7% | [12]; at 100.0 µM 43% | [13]; [17] 67% | [14]; at 1.2 µM 4% | [14]; at 3.7 µM 7% | [14]; at 11.0 µM 5% | [14]; at 33.0 µM 22% | [14]; at 100.0 µM 45%
active: [5]; [18] 82% | [7]; [18] 86% | [10]; [17] 76% | [10]; [18] 88% | [10]; at 50.0 µM 85% | [13]; [18] 83% | [13]; at 50.0 µM 86.2%

O=C(NOC(=O)c1ccc([N+](=O)[O-])cc1)c1ccc(Cl)cc1
inactive: [1]; at 1.2 µM -1% | [1]; at 3.7 µM 4% | [1]; at 11.0 µM 31% | [2]; at 1.2 µM -30% | [2]; at 3.7 µM -31% | [2]; at 11.0 µM -9% | [4]; at 1.2 µM -58% | [4]; at 3.7 µM -33% | [4]; at 11.0 µM 1% | [5]; at 1.2 µM -36% | [5]; at 3.7 µM -40% | [5]; [17] 6% | [5]; at 11.0 µM 10% | [6]; at 1.2 µM -84% | [6]; at 3.7 µM -64% | [6]; [17] -4% | [6]; at 11.0 µM -15% | [15]; at 1.2 µM -52% | [15]; at 3.7 µM -27% | [15]; at 11.0 µM -7% | [7]; [17] 10% | [8]; at 1.2 µM -18% | [8]; at 3.7 µM 6% | [8]; at 11.0 µM 15% | [9]; [17] 36% | [10]; at 1.2 µM -19% | [10]; at 3.7 µM -18% | [10]; [17] 0% | [10]; at 11.0 µM -4% | [10]; at 33.0 µM 67% | [16]; at 1.2 µM -47% | [16]; at 3.7 µM -27% | [16]; at 11.0 µM 11% | [11]; at 1.2 µM -35% | [11]; at 3.7 µM -35% | [11]; at 11.0 µM -1% | [12]; at 1.2 µM -39% | [12]; at 3.7 µM -17% | [12]; at 11.0 µM 48%
active: [1]; at 33.0 µM 89% | [1]; at 100.0 µM 97% | [2]; at 33.0 µM 84% | [2]; at 100.0 µM 96% | [4]; at 33.0 µM 90% | [4]; at 100.0 µM 97% | [5]; at 33.0 µM 83% | [5]; [18] 89% | [5]; at 50.0 µM 92.4% | [5]; at 100.0 µM 95% | [6]; at 33.0 µM 82% | [6]; [18] 93% | [6]; at 50.0 µM 92.7% | [6]; at 100.0 µM 97% | [15]; at 33.0 µM 88% | [15]; at 100.0 µM 97% | [7]; [18] 94% | [7]; at 50.0 µM 91.3% | [8]; at 33.0 µM 80% | [8]; at 100.0 µM 98% | [9]; [18] 96% | [9]; at 50.0 µM 89% | [10]; [18] 89% | [10]; at 50.0 µM 90% | [10]; at 100.0 µM 95% | [16]; at 33.0 µM 87% | [16]; at 100.0 µM 97% | [11]; at 33.0 µM 89% | [11]; at 100.0 µM 96% | [12]; at 33.0 µM 88% | [12]; at 100.0 µM 95%
